This passage reports outcome and AC50 results from PubChem BioAssay (EPA / NIEHS).

Molecules are shown by their SMILES. Calls of active or inactive are those of the source. The calls were made as follows: active = hit-call score of the fitted dose curve at least 0.9, where 1 is the maximum; inactive = score below 0.9.

Read-out in the assay: Vascular cell adhesion molecule 1 (VCAM1), VCAM1 (gene 7412)
As to the kind of experiment: BSK_LPS_VCAM1: BioMAP Diversity Plus: LPS Assay for Vascular cell adhesion molecule 1 (VCAM1) Biomarker Activity (AID 2283086). Conditions: primary human HUVEC with PBMC; actives raise or lower the signal. Here is the method:
BSK_LPS is a cell-based, multiplexed-readout assay that uses umbilical vein endothelium and peripheral blood mononuclear cells, a human vascular primary cell co-culture, with measurements taken at 24 hours after chemical dosing in a 96-well plate.BSK_LPS_VCAM1 is an assay component measured in the BSK_LPS assay. It measures VCAM-1 antibody related to regulation of gene expression using ELISA technology.Data from the assay component BSK_LPS_VCAM1 was analyzed into 1 assay endpoint. This assay endpoint, BSK_LPS_VCAM1, was analyzed with bidirectional fitting relative to DMSO as the negative control and baseline of activity. Using a type of binding reporter, gain or loss-of-signal activity can be used to understand changes in the signaling as they relate to the gene VCAM1. Furthermore, this assay endpoint can be referred to as a primary readout, because this assay has produced multiple assay endpoints where this one serves a signaling function. To generalize the intended target to other relatable targets, this assay endpoint is annotated to the cell adhesion molecules intended target family, where the subfamily is Immunoglobulin CAM.
The levels of cell surface (or secreted, indicated by the prefix "s") biomarker endpoints were measured by ELISA. Overt cytotoxicity to cells in confluent adherent cultures (all systems other than the BT system) was assessed by measuring total protein levels using sulforhodamine B (SRB) staining in parallel cultures at the time of biomarker measurements, indicated as SRB endpoints. For proliferation assays for adherent cell types, individual cell types are cultured at sub-confluence and relative cell numbers quantified by SRB staining at time points optimized for each system (48 h: 3C and CASM3C systems; 72 h: BT and HDF3CGF systems; 96 h: SAg system). SRB was performed by staining cells with 0.1% SRB after fixation with 10% TCA and reading wells at 560 nm.Viability and proliferation of PBMC (T cells) was quantified by Alamar Blue reduction for the SAg and BT systems. For PBMC viability (referred to as PBMC Cytotoxicity within the assay endpoint names), cells were plated (75,000/well in a 96-well plate) and then chemical samples added for 1 h before addition of activators, SEB and TSST-1 (20 ng/mL final concentration each). Cells were incubated for 90 h. Then, Alamar Blue (20 uL/well) (Invitrogen, Cat DAL1100) was added for 6 h, and the plates were read with a fluorescence microplate reader at 546/580 nm (excitation/emission). For PBMC proliferation, cells were plated and activated as above but incubated for only 16 h prior to addition of Alamar Blue. Plates were read after 6 h.
Take `CC1(C)[C@H](C(=O)O[C@H](C#N)c2cccc(Oc3ccccc3)c2)[C@@H]1/C=C(\Cl)C(F)(F)F`: the outcome was inactive.
Turning to `CCCCN(CCCC)C(=S)[S-].CCCCN(CCCC)C(=S)[S-].[Ni+2]`, the outcome was inactive.
Regarding `Oc1cccc(-c2ccccc2)c1`, the AC50 – broadly, the midpoint of the concentration-response curve, whichever way the signal moves – is 20 µM (active).
For the compound `N#Cc1cccnc1`, the result was inactive.
The same measure, in the same setting: to `OCCN(CCO)CCO` belongs “inactive”; to `Nc1c(Oc2ccccc2)cc(O)c2c1C(=O)c1ccccc1C2=O`, “inactive”.
The same measure, in the same setting: in the case of `Cc1ccc(OP(=O)(Oc2ccc(C)cc2C)Oc2ccc(C)cc2C)c(C)c1` it was “inactive”; in that of `CC(C)(C)c1cc([N+](=O)[O-])cc(C(C)(C)C)c1O`, “inactive”.
On to `CC(C)N(C(=O)CCl)c1ccccc1`, for which the AC50 is 18 µM (active).
For `Cc1ccccc1OP(=O)(Oc1ccccc1C)Oc1ccccc1C`, the AC50 was 11.4 µM (active).
The same measure, in the same setting: in the case of `CCOC(=O)C(SP(=S)(OC)OC)c1ccccc1` (stereo not given) it was 14.6 µM (active).
`O=C(O)COc1cc(Cl)c(Cl)cc1Cl`: the result was inactive.
Same read-out and setting: to `Clc1cccc(Cl)c1Cl` belongs “inactive”.
The same measure, in the same setting: in the case of `OCCCCO` it was “inactive”; in that of `O=C(N[C@H]1CN2CCC1CC2)c1ccc2c(c1)OCCO2`, “inactive”; in that of `CCC(C)(C#N)N=NC(C)(C#N)CC` (stereo not given), “inactive”.
As to `O=C(Cc1ccccc1)OCCc1ccccc1`, the outcome was inactive.
Consider `OC(Cc1ccccc1Cl)(Cn1cncn1)C1(Cl)CC1` (stereo not given), for which the result was inactive.
Still for that read-out and setting: to `Clc1cccc(Cl)c1` belongs “inactive”.
Turning to `O=c1oc2ccccc2c(O)c1C(CC(O)c1ccc(-c2ccc(Br)cc2)cc1)c1ccccc1` (stereo not given), the AC50 was 14.1 µM (active).
As to `Cc1c([N+](=O)[O-])c(C)c([N+](=O)[O-])c(C(C)(C)C)c1[N+](=O)[O-]`, the outcome was inactive.
Still for that read-out and setting: to `CCN(CC)C(=O)C(Cl)=C(C)OP(=O)(OC)OC` belongs “inactive”.
Take `O=C1C=CC(=O)c2ccccc21`: the AC50 is 2 µM (active).
On the same count and under the same terms, to `O=C(O)C1(c2ccc3c(c2)OC[C@H](Cc2ccc(-c4ccccc4)cc2)[C@H]3O)CCCC1` belongs 20 µM (active).
Consider `Cc1cc(Cl)ccc1OC(C)C(=O)O` (stereo not given), for which the outcome was inactive.
For `COCC(=O)N(c1c(C)cccc1C)[C@H](C)C(=O)OC`, the result was inactive.
With `O=[N+]([O-])c1ccc(Nc2ccccc2)cc1`, the result was inactive.
For `COc1ccccc1N`, the outcome was inactive.
On to `[Cl][Sn]([c]1ccccc1)([c]1ccccc1)[c]1ccccc1`, for which the AC50 is 0.195 µM (active).
Turning to `Oc1ccc(Cc2ccc(O)cc2)cc1`, the outcome was inactive.
Take `Oc1cc(Cl)c(Cl)cc1Cl`: the AC50 is 32 µM (active).
On to `Cc1cc(C)cc(C)c1`, for which the result was inactive.
Still for that read-out and setting: to `c1ccc2sc(SNC3CCCCC3)nc2c1` belongs “inactive”.
With `NC(=O)CCl`, the outcome was inactive.
As to `O=C(CCl)NCO`, the outcome was inactive.
On to `C[C@]12CC[C@@H](O)C[C@@H]1CC[C@@H]1[C@@H]2CC[C@]2(C)C(=O)CC[C@@H]12`, for which the result was inactive.
With `Cc1ccc2nc3sc(=O)sc3nc2c1`, the AC50 was 7.61 µM (active).
In the case of `CCOP(=O)(OCC)OC(=CCl)c1ccc(Cl)cc1Cl`, the result was inactive.
On to `Cc1ccccc1OP(=O)(Oc1ccccc1)Oc1ccccc1`, for which the AC50 was 20 µM (active).
On the same count and under the same terms, in the case of `O=S(=O)(C(Cl)(Cl)Cl)C(Cl)(Cl)Cl` it was 2.28 µM (active).
